Results on twelve compounds are retold here after PubChem BioAssay (EPA / NIEHS).

Molecules are shown by their SMILES. Inconclusive results are not listed. The source made the active and inactive calls. The calls were made as follows: active = hit-call score of the fitted dose curve at least 0.9, where 1 is the maximum; inconclusive = response in the unintended direction; inactive = score below 0.9.

As a reminder, the AC50 is the concentration giving half of the maximal activity seen.

Test [1] addresses D(1A) dopamine receptor (Homo sapiens) (UniProt P21728). Briefly: NVS_GPCR_hDRD1: NovaScreen (NVS) G Protein-Coupled Receptor Assay for human Dopamine Receptor D1 (DRD1) (AID 2283269). The gist of the method:
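Cell-free competition with radioligand, filter-trapped and scintillation-counted 1 h post-dose, using HEK293-derived human D1 preparation. Duplicate single-point testing at 25 uM first, then concentration series for actives; DMSO served as baseline, loss-of-signal scored.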

Test [2] addresses Muscarinic acetylcholine receptor M3 (Homo sapiens) (UniProt P20309). Briefly: NVS_GPCR_hM3: NovaScreen (NVS) G Protein-Coupled Receptor Assay for human Muscarinic, M3 Receptor (AID 2283272). In a few lines:
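Radioligand displacement binding on human M3 receptor in CHO-derived membranes, 1 h incubation, filter-based scintillation counting. Primary screen in duplicate at 25 uM; actives followed up in concentration series; loss of signal versus DMSO.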

For test [3], the target named is Muscarinic acetylcholine receptor M2 (Homo sapiens) (UniProt P08172). The test is described as follows: NVS_GPCR_hM2: NovaScreen (NVS) G Protein-Coupled Receptor Assay for human Muscarinic, M2 Receptor (AID 2283273). The gist of the method: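 CHO-expressed human M2 receptor preparation, competitive displacement of a radioligand read by filter-based scintillation counting after 1 h. Single 25 uM duplicate screen, then concentration-response follow-up of actives; DMSO baseline.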
Sequence of Muscarinic acetylcholine receptor M2 (Homo sapiens) (P08172 whole entry, looked up): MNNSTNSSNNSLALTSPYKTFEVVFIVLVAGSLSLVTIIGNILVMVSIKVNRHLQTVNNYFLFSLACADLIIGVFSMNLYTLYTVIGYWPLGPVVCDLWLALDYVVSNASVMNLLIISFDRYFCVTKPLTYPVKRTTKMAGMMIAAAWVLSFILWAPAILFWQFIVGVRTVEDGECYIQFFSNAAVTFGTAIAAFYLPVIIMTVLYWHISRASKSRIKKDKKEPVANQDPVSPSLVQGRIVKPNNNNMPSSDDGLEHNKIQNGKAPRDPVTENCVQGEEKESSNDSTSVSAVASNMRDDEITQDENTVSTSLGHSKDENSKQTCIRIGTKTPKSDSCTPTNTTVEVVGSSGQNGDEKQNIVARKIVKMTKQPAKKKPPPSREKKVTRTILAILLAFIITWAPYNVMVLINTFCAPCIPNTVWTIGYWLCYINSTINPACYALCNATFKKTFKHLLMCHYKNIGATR

Test [4] has as its target human Muscarinic, M4 Receptor, CHRM4 (gene 1132) (UniProt P08173). Briefly: NVS_GPCR_hM4: NovaScreen (NVS) G Protein-Coupled Receptor Assay for human Muscarinic, M4 Receptor (AID 2283274). The gist of the method:
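Filter-based scintillation counting of radioligand bound to CHO-expressed human M4 preparations after 1 h; loss of signal fitted versus DMSO. Initial duplicate testing at 25 uM, concentration-response follow-up for actives.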

Test [5] concerns the target Muscarinic acetylcholine receptor M1 (Homo sapiens) (UniProt P11229). The test is described as follows: NVS_GPCR_hM1: NovaScreen (NVS) G Protein-Coupled Receptor Assay for human Muscarinic, M1 Receptor (AID 2283270). In a few lines:
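Actives from a duplicate 25 uM single-point screen were retested in concentration series. Binding measured as displacement of a radioligand from CHO-derived receptor preparation, 1 h incubation, filtration and scintillation counting, analysed as signal loss against DMSO.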

For test [6], the target named is human Neurokinin, NK2 Receptor, TACR2 (gene 6865) (UniProt P21452). Briefly: NVS_GPCR_hNK2: NovaScreen (NVS) G Protein-Coupled Receptor Assay for human Neurokinin, NK2 Receptor (AID 2283278).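 Also: actives reduce bound radioligand signal relative to DMSO baseline.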 In a few lines:
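Cell-free radioligand binding using receptor protein extracted from CHO cells; readings taken 4 hours after chemical dosing by filter-based scintillation counting. Primary screen ran single concentration (25 uM) in duplicate; actives followed up in concentration series, loss-of-signal versus DMSO baseline.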

The target in test [7] is human Opioid Receptor Delta 1 (Opiate D1), OPRD1 (gene 4985) (UniProt P41143). Briefly: NVS_GPCR_hOpiate_D1: NovaScreen (NVS) G Protein-Coupled Receptor Assay for human Opioid Receptor Delta 1 (Opiate D1) (AID 2283280). The gist of the method:
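Membrane preparations from CHO cells bearing the human receptor were incubated 1 h with test chemical, and bound radioligand was counted after filtration. Actives from 25 uM duplicate screening were retested in concentration-response.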

The target of test [8] is human Purinergic Receptor P2Y, P2RY1 (gene 5028) (UniProt P47900). The test is described as follows: NVS_GPCR_hPY2: NovaScreen (NVS) G Protein-Coupled Receptor Assay for human Purinergic Receptor P2Y (AID 2283281). The gist of the method: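 Filtration scintillation readout of radioligand displacement on U937 extract, measured 1 h post-dosing. Single 25 uM duplicate screen, then singleton concentration series to 50 uM for chemicals passing threshold; DMSO as baseline.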

Test [9] concerns the target human Thromboxane A2 Receptor (TXA2), TBXA2R (gene 6915) (UniProt P21731). The test is described as follows: NVS_GPCR_hTXA2: NovaScreen (NVS) G Protein-Coupled Receptor Assay for human Thromboxane A2 Receptor (TXA2) (AID 2283282).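 Also: actives reduce bound radioligand signal relative to DMSO baseline.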 In a few lines:
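Cell-free radioligand binding with human platelet-derived receptor; 1 h after dosing, filter-based scintillation counting, loss of signal vs DMSO. Primary screen in duplicate at 25 uM.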

Test [10] addresses human Dopamine Receptor D2 (DRD2), DRD2 (gene 1813) (UniProt P14416). The test is described as follows: NVS_GPCR_hDRD2s: NovaScreen (NVS) G Protein-Coupled Receptor Assay for human Dopamine Receptor D2 (DRD2) (AID 2283266). The gist of the method:
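Test compound (25 uM, duplicate in the primary screen; concentration series at follow-up) competed with radioligand for human DRD2 in CHO-derived membrane protein. Filter-based scintillation counting was done 1.5 hours after dosing, with loss of signal analysed against DMSO.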

Test [11] deals with human Histamine 1 Receptor (H1), HRH1 (gene 3269) (UniProt P35367). Briefly: NVS_GPCR_hH1: NovaScreen (NVS) G Protein-Coupled Receptor Assay for human Histamine 1 Receptor (H1) (AID 2283268). The gist of the method: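 Filter-based scintillation detection of radioligand binding to human H1, 1 h incubation; chemicals screened in duplicate at 25 uM, then concentration-response; signal loss relative to DMSO taken as activity.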
Sequence of human Histamine 1 Receptor (H1), HRH1 (gene 3269) (P35367 whole entry, looked up): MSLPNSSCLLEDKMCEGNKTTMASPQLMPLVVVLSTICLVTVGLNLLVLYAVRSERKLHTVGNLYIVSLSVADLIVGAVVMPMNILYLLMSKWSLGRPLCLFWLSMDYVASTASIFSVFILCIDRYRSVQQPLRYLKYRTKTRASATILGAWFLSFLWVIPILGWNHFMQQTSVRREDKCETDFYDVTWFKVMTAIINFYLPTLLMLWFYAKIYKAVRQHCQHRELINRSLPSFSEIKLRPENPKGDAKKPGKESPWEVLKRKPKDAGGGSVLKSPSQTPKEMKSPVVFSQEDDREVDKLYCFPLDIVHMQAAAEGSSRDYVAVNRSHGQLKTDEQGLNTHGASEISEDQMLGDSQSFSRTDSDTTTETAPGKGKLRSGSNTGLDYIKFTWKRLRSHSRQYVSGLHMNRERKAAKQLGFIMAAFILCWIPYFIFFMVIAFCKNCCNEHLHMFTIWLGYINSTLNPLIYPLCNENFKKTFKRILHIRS

Test [12] deals with Muscarinic acetylcholine receptor M5 (Homo sapiens) (UniProt P08912). Briefly: NVS_GPCR_hM5: NovaScreen (NVS) G Protein-Coupled Receptor Assay for human Muscarinic, M5 Receptor (AID 2283275). The gist of the method:
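Chemicals passing a primary duplicate screen at 25 uM were run as singleton concentration series, maximum 50 uM. Displacement of a specific radioligand from CHO-extracted receptor was read by filter scintillation after 1 h, relative to DMSO.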

The target in test [13] is human Leukotriene B4 Receptor 1 (LTB4-BLT1), LTB4R (gene 1241) (UniProt Q15722). Briefly: NVS_GPCR_hLTB4_BLT1: NovaScreen (NVS) G Protein-Coupled Receptor Assay for human Leukotriene B4 Receptor 1 (LTB4-BLT1) (AID 2283271). In a few lines:
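Cell-free human neutrophil receptor preparation, 1 h exposure, radioligand binding read by filter scintillation counting. Single 25 uM duplicate screen, then concentration series topping at 50 uM; binding loss scored against DMSO baseline.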

Test [14] deals with human Dopamine Receptor D4.4 (DRD4.4), DRD4 (gene 1815) (UniProt P21917). The test is described as follows: NVS_GPCR_hDRD4.4: NovaScreen (NVS) G Protein-Coupled Receptor Assay for human Dopamine Receptor D4.4 (DRD4.4) (AID 2283264). In a few lines: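 Filter-binding assay with a tritiated or iodinated ligand, cell-free receptor prepared from CHO, 1 hour. Loss of bound radioactivity versus DMSO; single 25 uM duplicate screen, then concentration-response for actives.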

Test [15] addresses Type-1 angiotensin II receptor (Homo sapiens) (UniProt P30556). The test is described as follows: NVS_GPCR_hAT1: NovaScreen (NVS) G Protein-Coupled Receptor Assay for human Angiotensin II receptor type 1 (AT1) (AID 2283263). The gist of the method:
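Hits from a 25 uM duplicate screen (threshold e.g. 30% inhibition) were run in concentration-response with 50 uM top concentration. Displacement of specific radioligand from KAN-TS membrane preparations measured after 3 h by filter scintillation, DMSO as baseline.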

For test [16], the target named is human Endothelin Receptor Type A (ETA), EDNRA (gene 1909) (UniProt P25101). Briefly: NVS_GPCR_hETA: NovaScreen (NVS) G Protein-Coupled Receptor Assay for human Endothelin Receptor Type A (ETA) (AID 2283265). In a few lines:
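Binding of radioligand to membrane protein extracted from SH-SY5Y cells was read by filtration and scintillation after 3 h. Compounds were screened at 25 uM in duplicate, with hits followed up in singleton concentration series to 50 uM.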

The target of test [17] is human Endothelin Receptor Type B (ETB), EDNRB (gene 1910) (UniProt P24530). Briefly: NVS_GPCR_hETB: NovaScreen (NVS) G Protein-Coupled Receptor Assay for human Endothelin Receptor Type B (ETB) (AID 2283267). In a few lines: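 Filter-based scintillation readout of radioligand displacement, 4 h, using membranes from human astrocytoma cells. Actives from a 25 uM duplicate screen were retested in concentration-response (top 50 uM) relative to DMSO baseline.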

Test [18] has as its target human Neuropeptide Receptor Y1 (NPY1), NPY1R (gene 4886) (UniProt P25929). Briefly: NVS_GPCR_hNPY1: NovaScreen (NVS) G Protein-Coupled Receptor Assay for human Neuropeptide Receptor Y1 (NPY1) (AID 2283276). The gist of the method: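 Displacement of specific radioligand from NPY1 receptor of SK-N-MC origin, read by filtration and scintillation after 1 h. Compounds first tested at 25 uM in duplicate, then actives in concentration series; signal loss relative to DMSO.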

Test [19] deals with Neuropeptide Y receptor type 2 (Homo sapiens) (UniProt P49146). The test is described as follows: NVS_GPCR_hNPY2: NovaScreen (NVS) G Protein-Coupled Receptor Assay for human Neuropeptide Receptor Y2 (NPY2) (AID 2283277). In a few lines: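 Chemicals were first tested in duplicate at 25 uM, then actives in singleton concentration series to 50 uM. Tracer binding to SK-N-MC-derived protein measured cell-free after 1 h via filter scintillation; signal loss relative to DMSO.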

Sequence of human Thromboxane A2 Receptor (TXA2), TBXA2R (gene 6915) (P21731 whole entry, looked up): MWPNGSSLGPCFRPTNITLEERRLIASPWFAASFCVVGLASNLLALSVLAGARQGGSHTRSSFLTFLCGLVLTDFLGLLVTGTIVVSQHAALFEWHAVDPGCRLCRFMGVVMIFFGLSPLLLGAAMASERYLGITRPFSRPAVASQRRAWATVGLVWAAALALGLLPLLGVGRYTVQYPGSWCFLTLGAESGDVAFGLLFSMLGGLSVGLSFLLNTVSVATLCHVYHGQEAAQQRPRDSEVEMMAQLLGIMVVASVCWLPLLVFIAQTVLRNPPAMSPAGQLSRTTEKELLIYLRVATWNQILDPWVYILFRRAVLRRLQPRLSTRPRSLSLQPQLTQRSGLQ
Sequence of Muscarinic acetylcholine receptor M1 (Homo sapiens) (P11229 whole entry, looked up): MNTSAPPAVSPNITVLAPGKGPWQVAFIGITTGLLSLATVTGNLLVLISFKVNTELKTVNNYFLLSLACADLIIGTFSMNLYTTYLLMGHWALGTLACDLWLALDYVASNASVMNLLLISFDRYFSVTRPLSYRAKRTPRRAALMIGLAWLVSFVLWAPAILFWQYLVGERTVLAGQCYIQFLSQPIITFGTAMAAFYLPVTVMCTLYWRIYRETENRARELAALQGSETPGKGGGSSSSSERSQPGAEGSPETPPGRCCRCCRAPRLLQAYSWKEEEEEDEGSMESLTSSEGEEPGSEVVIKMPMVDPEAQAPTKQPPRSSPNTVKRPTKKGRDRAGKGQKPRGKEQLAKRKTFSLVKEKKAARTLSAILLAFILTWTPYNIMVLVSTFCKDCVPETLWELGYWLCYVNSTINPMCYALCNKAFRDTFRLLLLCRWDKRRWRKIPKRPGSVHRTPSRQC
Sequence of D(1A) dopamine receptor (Homo sapiens) (P21728 whole entry, looked up): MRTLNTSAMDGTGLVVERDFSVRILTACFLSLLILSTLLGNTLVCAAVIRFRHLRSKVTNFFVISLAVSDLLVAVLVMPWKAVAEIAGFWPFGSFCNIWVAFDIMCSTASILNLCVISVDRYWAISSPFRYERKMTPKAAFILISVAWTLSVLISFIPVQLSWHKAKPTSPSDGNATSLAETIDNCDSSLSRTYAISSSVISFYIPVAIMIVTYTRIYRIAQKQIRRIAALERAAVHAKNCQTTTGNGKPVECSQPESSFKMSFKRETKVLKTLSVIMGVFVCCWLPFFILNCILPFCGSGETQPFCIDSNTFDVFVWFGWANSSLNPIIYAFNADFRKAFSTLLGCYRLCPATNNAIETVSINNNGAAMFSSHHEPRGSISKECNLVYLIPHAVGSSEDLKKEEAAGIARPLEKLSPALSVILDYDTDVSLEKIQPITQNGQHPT
Sequence of human Neurokinin, NK2 Receptor, TACR2 (gene 6865) (P21452 whole entry, looked up): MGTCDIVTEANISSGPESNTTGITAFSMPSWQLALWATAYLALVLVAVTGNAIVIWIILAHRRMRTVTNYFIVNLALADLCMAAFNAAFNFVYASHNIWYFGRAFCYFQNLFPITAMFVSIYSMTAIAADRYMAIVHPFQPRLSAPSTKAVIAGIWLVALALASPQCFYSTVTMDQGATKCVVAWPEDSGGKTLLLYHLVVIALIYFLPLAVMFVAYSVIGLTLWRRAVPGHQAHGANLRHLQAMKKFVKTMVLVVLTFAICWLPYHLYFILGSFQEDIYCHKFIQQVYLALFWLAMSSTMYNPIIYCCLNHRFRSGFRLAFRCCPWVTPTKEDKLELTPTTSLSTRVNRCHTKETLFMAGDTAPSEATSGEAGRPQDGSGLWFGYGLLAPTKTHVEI
Sequence of human Dopamine Receptor D2 (DRD2), DRD2 (gene 1813) (P14416 whole entry, looked up): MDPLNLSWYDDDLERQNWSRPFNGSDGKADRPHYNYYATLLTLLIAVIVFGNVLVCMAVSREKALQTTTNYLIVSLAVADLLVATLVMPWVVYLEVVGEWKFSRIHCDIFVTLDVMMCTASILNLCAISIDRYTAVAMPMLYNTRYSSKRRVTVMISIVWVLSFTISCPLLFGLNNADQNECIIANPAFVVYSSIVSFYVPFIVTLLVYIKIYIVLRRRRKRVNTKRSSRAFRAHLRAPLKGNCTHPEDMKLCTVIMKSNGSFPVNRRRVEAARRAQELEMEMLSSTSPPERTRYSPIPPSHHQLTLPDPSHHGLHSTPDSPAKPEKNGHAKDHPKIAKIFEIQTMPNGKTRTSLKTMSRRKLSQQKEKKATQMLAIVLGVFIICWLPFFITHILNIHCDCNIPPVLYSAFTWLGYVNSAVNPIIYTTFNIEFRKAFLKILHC
Sequence of Muscarinic acetylcholine receptor M3 (Homo sapiens) (P20309 whole entry, looked up): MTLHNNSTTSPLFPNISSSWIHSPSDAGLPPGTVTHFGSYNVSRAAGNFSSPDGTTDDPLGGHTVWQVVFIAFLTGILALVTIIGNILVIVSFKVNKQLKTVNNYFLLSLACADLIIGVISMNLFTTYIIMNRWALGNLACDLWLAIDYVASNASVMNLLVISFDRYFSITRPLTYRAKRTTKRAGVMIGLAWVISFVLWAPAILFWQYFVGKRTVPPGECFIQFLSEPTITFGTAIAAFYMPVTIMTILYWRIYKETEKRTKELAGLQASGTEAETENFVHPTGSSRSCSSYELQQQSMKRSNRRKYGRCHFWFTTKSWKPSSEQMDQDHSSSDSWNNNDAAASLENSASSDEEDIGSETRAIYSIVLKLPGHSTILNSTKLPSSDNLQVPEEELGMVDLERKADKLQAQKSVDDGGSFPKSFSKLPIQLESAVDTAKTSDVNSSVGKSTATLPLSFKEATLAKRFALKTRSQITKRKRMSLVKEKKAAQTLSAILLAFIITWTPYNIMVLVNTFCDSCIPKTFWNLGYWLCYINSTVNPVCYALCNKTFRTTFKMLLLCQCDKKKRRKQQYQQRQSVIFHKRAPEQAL
Sequence of human Muscarinic, M4 Receptor, CHRM4 (gene 1132) (P08173 whole entry, looked up): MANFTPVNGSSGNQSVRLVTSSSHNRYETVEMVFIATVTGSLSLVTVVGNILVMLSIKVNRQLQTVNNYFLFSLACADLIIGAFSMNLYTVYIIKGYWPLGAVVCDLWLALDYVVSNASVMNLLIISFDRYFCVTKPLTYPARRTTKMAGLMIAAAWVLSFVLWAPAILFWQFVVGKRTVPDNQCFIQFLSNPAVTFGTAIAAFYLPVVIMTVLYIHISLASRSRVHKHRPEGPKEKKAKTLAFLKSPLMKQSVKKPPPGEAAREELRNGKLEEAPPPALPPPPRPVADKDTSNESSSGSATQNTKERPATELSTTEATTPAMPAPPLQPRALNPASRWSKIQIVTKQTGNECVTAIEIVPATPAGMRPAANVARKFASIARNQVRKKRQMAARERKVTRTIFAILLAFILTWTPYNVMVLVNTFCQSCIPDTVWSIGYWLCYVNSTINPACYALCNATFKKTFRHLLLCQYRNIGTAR
Sequence of Muscarinic acetylcholine receptor M5 (Homo sapiens) (P08912 whole entry, looked up): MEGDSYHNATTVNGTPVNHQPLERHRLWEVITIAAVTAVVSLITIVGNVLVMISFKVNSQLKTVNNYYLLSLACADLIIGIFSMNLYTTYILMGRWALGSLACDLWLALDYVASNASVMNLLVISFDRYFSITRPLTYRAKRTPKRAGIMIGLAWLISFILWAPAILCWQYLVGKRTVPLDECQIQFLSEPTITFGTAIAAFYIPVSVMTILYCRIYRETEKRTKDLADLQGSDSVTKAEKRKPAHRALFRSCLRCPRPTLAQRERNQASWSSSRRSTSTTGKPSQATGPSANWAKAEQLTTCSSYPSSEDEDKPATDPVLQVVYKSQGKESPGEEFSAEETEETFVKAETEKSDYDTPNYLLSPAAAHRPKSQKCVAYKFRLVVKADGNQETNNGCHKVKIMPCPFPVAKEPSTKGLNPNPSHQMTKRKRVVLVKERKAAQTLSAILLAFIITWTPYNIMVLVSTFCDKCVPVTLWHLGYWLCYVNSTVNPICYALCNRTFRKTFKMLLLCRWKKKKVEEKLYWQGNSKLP

As for `Oc1c(I)cc(I)cc1I`, the call in test [1] was inactive.

Turning to `O=C1C2(Cl)C3(Cl)C4(Cl)C(Cl)(Cl)C5(Cl)C3(Cl)C1(Cl)C5(Cl)C24Cl` (stereo not given), the compound was classed as inactive in test [1], in [2], in test [3] and in [4].

As for `CC(C)(C)CC(C)(C)c1ccc(O)cc1`, the outcome in test [5], in test [3] and in test [8] was inactive. The AC50 in test [6] is 25 µM (active); in [7] it was 8.28 µM (active); in [9] it was 43.7 µM (active).

In the case of `CCSC(C)CC1CC(=O)C(C(CC)=NOC/C=C/Cl)=C(O)C1` (stereo not given), the AC50 in [9] is 3.42 µM (active).

For `CCOP(=S)(OCC)SCSP(=S)(OCC)OCC`, in [10], the call was inactive.

Consider `CC12CC1(C)C(=O)N(c1cc(Cl)cc(Cl)c1)C2=O` (stereo not given), for which the call in test [6] was inactive.

On to `CCC(=O)C(CC(C)N(C)C)(c1ccccc1)c1ccccc1` (stereo not given), for which the AC50 was 5.6 µM (active) in test [10]; 7.25 µM (active) in test [11]; 6.92 µM (active) in [5]; 10.7 µM (active) in [2]; 9.96 µM (active) in test [3]; 8.3 µM (active) in test [4]. Moreover, the half-maximal activity concentration (AC50) in test [12] is 4.57 µM (active).

`Nc1ncc([N+](=O)[O-])s1`: the compound was called inactive in [6].

As for `O=C(c1ccccc1)C(Cl)Cl`, in test [1], the outcome was inactive.

On to `CC(C)(C)c1cc(O)ccc1O`, for which the compound was classed as inactive in [13]. Besides, the AC50 in [6] is 16.3 µM (active).

With `CCN1CCC2(CC1)COc1cc3c(cc12)N(C(=O)c1ccc(-c2ccc(-c4nnc(C)o4)cc2C)cc1)CC3`, in test [14], the compound was classed as inactive. Also, the AC50 in test [11] was 32.2 µM (active); in test [1] it was 5.49 µM (active); in test [5] it was 0.646 µM (active); in test [2], 0.676 µM (active); in test [3], 1.32 µM (active); in test [4] it was 1.9 µM (active). In addition, the AC50 in test [12] was 2.03 µM (active).

Consider `C=C(C)C(=O)[O][Sn]([CH2]CCC)([CH2]CCC)[CH2]CCC`, for which the concentration at half-maximal activity (AC50) in test [15] is 2.23 µM (active); in test [14] it was 1.75 µM (active); in test [16], 0.697 µM (active); in [10], 0.363 µM (active); in test [17], 14.8 µM (active); in test [11] it was 1.96 µM (active). In addition, the AC50 was 0.326 µM (active) in test [1]; 1.9 µM (active) in test [5]; 2.67 µM (active) in [2]; 5.32 µM (active) in test [3]; 19.1 µM (active) in test [4]; 1.23 µM (active) in [12]. Moreover, the AC50 was 1.14 µM (active) in test [18]; 14.8 µM (active) in test [19]; 0.977 µM (active) in [6]; 0.761 µM (active) in test [7]; 5.96 µM (active) in test [9].
